The campaign covered roughly 29,000 compounds. About 85 (0.3%) were called active. This is one part of a sample in which actives are shown more often than they occur. A number with no mark means an inactive call.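 The calls were made as follows: active = replicate mean overnight rise in green fluorescent reporter signal, 3 or more SD over negative controls; inactive = the rest.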
assay: activators of Burkholderia fixLJ two-component system, primary screen, B. multivorans, GFP reporter (AID 1918990); settings: B. multivorans fixK-promoter GFP reporter, 18 h; stronger effect = higher value

Row | Compound | z-score
1 | CCOC(=O)c1c(NC(=O)/C(C#N)=C/c2ccccc2)sc2c1CCC2 | -0.67
2 | CC(=O)c1ccc(N2CCN(c3nc4c(S(=O)(=O)c5ccccc5)nnn4c4ccc(Cl)cc34)CC2)cc1 | 0.23
3 | COc1ccc(CNC(=O)c2cc3c(s2)-c2ccccc2OC3)cc1 | 0.73
4 | Cc1nn(-c2nc(-c3ccccc3)cc(C(F)(F)F)n2)c(C)c1Cl | -0.93
5 | C=CCCC(=O)N1CCC[C@]2(C1)CN(C(=O)c1ccccc1CC)CCC2O (some centres undefined) | -0.53
6 | CCOC(=O)c1ccc(N2C(=O)c3n[nH]c(C)c3C2c2ccc(O)c(OC)c2)cc1 (centres undefined) | -1.68
7 | COc1ccc(OCCCn2c(C3CC(=O)N(c4ccc(F)cc4)C3)nc3ccccc32)cc1 (centres undefined) | 0.64
8 | CCN(C(=O)Cn1cnc2sc(C)c(S(=O)(=O)N3CCN(c4ncccn4)CC3)c2c1=O)c1ccccc1F | -2.69
9 | O=C(NC1CCCCC1)c1ccc2c(c1)N(Cc1ccc(Cl)cc1)C(=O)c1ccccc1S2=O (centres undefined) | 0.06
10 | Cc1ccc(Nc2c(-c3ccc(C)cc3)nc3cnccn23)cc1 | -1.25
11 | Cc1nc2c(-c3ccccc3)c(C)nn2c(C)c1CCC(=O)NCCc1ccccc1 | -0.95
12 | COc1cccc(NC(=O)C2CCN(c3cc(C)nc4c(-c5ccc(Cl)cc5)c(C)nn34)CC2)c1 | -0.45
13 | Cc1cc(C(=O)NCCCc2nnc3ccccn23)nc(C)n1 | -0.17
14 | COc1ncccc1NC(=O)NCc1nncn1C1CCCCC1 | 0.26
15 | Cn1c(=O)c2sccc2n2c(CCC(=O)NCc3ccccc3Cl)nnc12 | -0.54
16 | CCOC(=O)C1CCCN(C(=O)Cn2ncc3c(C)n(Cc4ccc(F)cc4)c(C)c3c2=O)C1 (centres undefined) | 0.33
17 | COc1ccc(OC)c(-c2nc(CN3CCNC(=O)CC3)c(C)o2)c1 | -1.03
18 | CCCOc1ccc(C2c3c(-c4ccccc4O)n[nH]c3C(=O)N2Cc2cccnc2)cc1 (centres undefined) | -1.98
19 | COc1ccccc1CNC(=O)Cn1nccc1C1CCCNC1 (centres undefined) | 0
20 | CCC(=O)N1CCc2cc(Br)cc(S(=O)(=O)CCC(=O)NCCc3ccc(OC)c(OC)c3)c21 | 2.58
21 | Cc1c(C(=O)N2CCC3(CC2)OCCCC3O)n(C)c2ccccc12 (centres undefined) | -0.28
22 | CC(C)CC(=O)C1CCCN(C(=O)c2ccc(N3CCC(O)CC3)nc2)C1 (centres undefined) | 0.49
23 | COCCN(CC=Cc1ccccc1)Cc1ccc2nonc2c1 | 0.18

Row | Compound | z-score
24 | COc1cc(Br)cc2cc(S(=O)(=O)c3ccccc3)c(=O)oc12 | -0.19
25 | COc1cc2c(=O)c(S(=O)(=O)c3ccc(C(C)C)cc3)cn(Cc3ccccc3C)c2cc1OC | 0.3
26 | CCOc1ccc(-c2cc3nc(C4CCN(C(=O)OC(C)(C)C)CC4)c(C(=O)Nc4cccc(CC)c4)cn3n2)cc1 | -0.21
27 | COc1ccccc1CNC(=O)CCn1c(=O)c2ccccc2n(CC(=O)Nc2cccc(Cl)c2)c1=O | 0.27
28 | CCNC(=O)Cn1nc(C)n2c(cc3c(OC)cccc32)c1=O | -1.37
29 | CN(CC(=O)Nc1cccc(C(F)(F)F)c1)S(=O)(=O)c1cccs1 | -1.64
30 | CCSC(C)C(=O)N1CCc2c(nc(-c3ccncc3)nc2N(C)C)C1 (centres undefined) | -1.6
31 | O=C(c1ccc2c(c1)N(Cc1ccc(Cl)cc1)C(=O)c1ccccc1S2(=O)=O)N1CCCCC1 | 0.84
32 | CCC(=O)N1CCc2cc(S(=O)(=O)NC(Cc3ccccc3)C(=O)NCc3ccccc3)ccc21 (centres undefined) | -1.81
33 | CCc1ccc(NC(=O)CN2C(=O)C(c3ccccc3)=NC23CCCCCC3)cc1 | -1.83
34 | CCCc1noc(C2CCC(=O)N(Cc3ccc(Cl)cc3)C2)n1 (centres undefined) | -0.44
35 | CN(C)C(=O)N1CCC(C(=O)NC2COCC2Cc2ccncc2)CC1 (centres undefined) | -2.62
36 | Cc1ccc(C(=O)Nc2ccccc2F)cc1S(=O)(=O)N1CCOCC1 | -1.43
37 | O=C(CSc1nnc(CNC(=O)c2ccccc2)n1-c1ccc(F)cc1)Nc1ccccc1F | -1.09
38 | Cc1ccn2c(Nc3ccc4c(c3)OCCO4)c(-c3ccc(C)s3)nc2c1 | 0.86
39 | COCCCCCC(=O)N1CC(O)C(Cc2cnccn2)C1 (centres undefined) | 0
40 | O=C(CCc1cccc(Cl)c1)NC1COCC1Cc1ccncc1 (centres undefined) | -0.84
41 | CC(C)c1nnsc1C(=O)Nc1ccc(CC(=O)NC2CC2)cc1 | -0.11
42 | CCOC(=O)c1cnc2c(C)cc(C)cc2c1Nc1ccc(N2CCOCC2)cc1 | -0.2
43 | Cc1nn(C)c2c1C(NC(=O)c1cc(CC(C)C)on1)CCC2 (centres undefined) | -0.15
44 | Cn1nnnc1SCCNCc1ccc(Cl)c(Cl)c1 | -2.02
45 | COCCN(CCOC)C(=O)c1ccc(-c2ncccc2Cl)cc1 | 0.44
46 | COc1cccc(OCCn2c(-c3ccc(Br)cc3)nc3ccccc3c2=O)c1 | -1.26

Row | Compound | z-score
47 | CC(C)(C)C(Cn1ccnc1)NC(=O)C=Cc1cc(CO)cs1 (centres undefined) | 0.54
48 | COc1cccc2c1C1(CCN(C(=O)c3ccccn3)CC1)OCC2 | 0.69
49 | Cc1cccc(NC(=O)C2CCCN2S(=O)(=O)c2cccc3nsnc23)c1C (centres undefined) | 0.05
50 | Cc1nc(N)ncc1C(=O)N(C)Cc1cn[nH]c1-c1ccccc1 | -0.18
51 | CN1C(=O)c2[nH]nc(-c3ccc(F)cc3)c2C1c1ccccn1 (centres undefined) | 0.33
52 | O=S(=O)(NCC(c1ccccc1)N1CCc2ccccc21)c1ccccc1 (centres undefined) | -0.54
53 | CCC(=O)N1CCc2cc(S(=O)(=O)CCC(=O)N3CCN(c4ccccc4F)CC3)ccc21 | -1.64
54 | CC(C)Sc1nnc(NC(=O)c2ccccc2-n2cnnc2)s1 | -0.42
55 | O=C(CSc1ccncc1)NC1CCOCC1Oc1cccc(F)c1 (centres undefined) | -0.58
56 | COc1ccccc1CNC(=O)CCCn1c(=O)c2ccccc2n(CC(=O)Nc2ccc(C)cc2Cl)c1=O | -1.06
57 | O=C(CSc1nc(-c2cccc(F)c2)[nH]c1-c1ccccc1)Nc1ccc2c(c1)OCO2 | -0.24
58 | CCN1CCc2nc3sc(C(=O)Nc4ccccc4OC(F)(F)F)c(N)c3cc2C1 | -0.04
59 | COc1ccccc1Nc1cc(C(=O)NCCCN(C)C2CCCCC2)c2ccccc2n1 | -0.07
60 | CCOc1ccccc1NC(=O)Cn1c(=O)n(Cc2ccco2)c(=O)c2sc3ccccc3c21 | -1.53
61 | COc1ccc(CNC(=O)c2cc3c(=O)[nH]c4ccc(C)cc4c3s2)c(OC)c1 | -1.16
62 | COCC1C(NS(=O)(=O)c2ccc(F)cc2C)C2CCOC21 (centres undefined) | -0.38
63 | CCc1cc2c(cc(C(=O)OC)n2Cc2nc(-c3ccc(C)cc3)oc2C)s1 | -0.09
64 | COc1cc(NC(=O)CCNC(=O)Cn2ccc3ccccc3c2=O)cc(OC)c1OC | 0.24
65 | Cc1cc(OCC(=O)Nc2ncn[nH]2)c(C)c(C)c1Br | 0.56
66 | COc1ccc2c(c1)c(=O)c(S(=O)(=O)c1ccc(F)cc1)cn2CC(=O)Nc1ccc(C)cc1C | -1.75
67 | CCCN1CCN(CCCNC(=O)Cn2nc(CC)n3c(cc4occc43)c2=O)CC1 | 0.72
68 | COc1ccccc1-c1cc(C(F)(F)F)nc(S(=O)(=O)CCCC(=O)Nc2ccc(F)cc2F)n1 | -0.87
69 | CCCCOCC(=O)N1CCCC(c2ccn(CC(=O)O)n2)C1 (centres undefined) | -2.17

Row | Compound | z-score
70 | CN(Cc1cnn(-c2ccc(F)cc2)c1)C(=O)C(C)(C)N1CCOCC1 | -1.96
71 | CCOc1ccc(NC(=O)c2cnn(-c3ccccc3)c2-n2cccc2)cc1 | 0.15
72 | COc1c(Cl)cc(C(=O)N(Cc2ccccc2F)C2CCS(=O)(=O)C2)cc1Cl (centres undefined) | -0.89
73 | COCCCNC(=O)c1c(NC(=O)c2cc(=O)c3cc(C)c(C)cc3o2)sc2c1CCCC2 | -0.42
74 | COC(=O)c1c(NC(=O)c2cc(=O)c3c(C)cc(C)cc3o2)sc2c1CCCC2 | -1.12
75 | Cc1ccc(Cl)cc1NC(=O)CCS(=O)(=O)c1ccc(Br)s1 | -1.34
76 | Cc1ccc(C)c(N2CCN(C(=O)CN3C(=O)COc4ccc(S(=O)(=O)N5CCCCCC5)cc43)CC2)c1 | -0.13
77 | CC1CCC2(CC1)N=C(c1ccccc1)C(=O)N2CC(=O)Nc1ccc(F)c(Cl)c1 (centres undefined) | -1.75
78 | CC(NC(=O)N1CCCN(C(=O)C(F)(F)F)CC1)c1ccc(Cl)cc1 (centres undefined) | 0.97
79 | COc1cccc(CNC(=O)CCC(=O)N2CC3CCCN3c3ccccc32)c1 (centres undefined) | -0.45
80 | CS(=O)(=O)N1CCCn2nc(CNC(=O)CC3CCCC3)cc2C1 | -0.69
81 | Cc1ccc(-c2nc(S(=O)(=O)c3ccc(C)cc3)c(N3CCCCCC3)o2)cc1 | -0.18
82 | CC(C)Cn1c(=O)c2ccccc2n2c(CCC(=O)N3CCN(c4cccc(Cl)c4)CC3)nnc12 | -1.08
83 | CCC(=O)N1CCc2cc(Br)cc(S(=O)(=O)CCC(=O)N3CCN(c4ccc(F)cc4)CC3)c21 | 3.68 (active)
84 | O=C1CCC2(CCCN(C(=O)c3n[nH]c4c3CCCC4)C2)CN1CC1CC1 (centres undefined) | -0.52
85 | COc1ccc(Cl)cc1NC(=O)NCC1CCN(Cc2ccccc2F)CC1 | -7.23
86 | COc1ccc(CNC(=O)Cc2coc3ccc(C(C)C)cc23)cc1 | -1.14
87 | Cc1cccc(C(=O)N2CCC[C@@]3(CN(Cc4ncc(C)[nH]4)CCC3O)C2)c1 (some centres undefined) | 0.68
88 | CCn1cc(C(=O)N(C)Cc2ccccc2)c(=O)c2cc(S(=O)(=O)N3CCCCCC3)ccc21 | -2.08
89 | CSc1ncc(Cl)c(C(=O)Nc2ccc(S(=O)(=O)N3CCCC(C)C3)cc2)n1 (centres undefined) | 0

Reference: PubChem BioAssay AID1918990 (ICCB-Longwood Screening Facility, Harvard Medical School, 2023)
